Laboratory results as given in PubChem BioAssay (EPA / NIEHS).
“And” between values parts separate entries of the source, which are not always exact repeats. Equal entries are not always repeated. Records with an inconclusive call do not appear. Some structures have more than one record in an assay (separate samples or runs), and their calls can disagree. The source made the active and inactive calls. How the source made its calls, unless noted: active means hit-call score of the fitted dose curve at least 0.9, where 1 is the maximum; inconclusive means response in the unintended direction; inactive means score below 0.9.

Experiments:
[1] = target: human Peroxisome Proliferator-activated Receptor alpha (PPARa), PPARA (gene 5465) (UniProt Q07869); test: ATG_PPARa_TRANS: Attagene TRANS-FACTORIAL HepG2 Assay for human Peroxisome Proliferator-activated Receptor alpha (PPARa) (AID 2283001);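 on AC50: potency for gain of reporter signal over DMSO so agonist or activator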
Summary of the method: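 Cells (HepG2) are transfected with multiple reporter transcription units, exposed to chemical for 24 h, then total RNA is reverse-transcribed and amplified. Labelled products are quantified by capillary electrophoresis; induction is referenced to DMSO.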

[2] = target: human Peroxisome Proliferator-activated Receptor delta (PPARd), PPARD (gene 5467) (UniProt Q03181); test: ATG_PPARd_TRANS: Attagene TRANS-FACTORIAL HepG2 Assay for human Peroxisome Proliferator-activated Receptor delta (PPARd) (AID 2283002)
Summary of the method: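 Multiplexed trans-activation format: HepG2 liver cells expressing exogenous NR-Gal4 chimeras and GAL4-UAS reporters were exposed for 24 h. Reporter mRNA was detected by RT-PCR with capillary electrophoresis fluorescence; activity fitted as gain of signal relative to DMSO.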

[3] = read-out: Intercellular Adhesion Molecule 1 (ICAM1), ICAM1 (gene 3383); test: BSK_3C_ICAM1: BioMAP Diversity Plus: 3C Assay for Intercellular Adhesion Molecule 1 (ICAM1) Biomarker Activity (AID 2283003; active means hit-call score of the fitted dose curve at least 0.9, where 1 is the maximum; inactive means score below 0.9); details: primary human endothelial cells (HUVEC); actives raise or lower the signal
Summary of the method: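 ELISA readout of ICAM1 in human umbilical vein endothelial cells in the 3C system, taken 24 h post-dose. Gain or loss of signal versus DMSO was fitted in both directions, with SRB total-protein staining run in parallel.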

[4] = BSK_3C_Proliferation: Cell Proliferation Assessment in the BioMAP Diversity Plus: 3C Assay (AID 2283006; active means hit-call score of the fitted dose curve at least 0.9, where 1 is the maximum; inactive means score below 0.9;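 on AC50: potency may reflect either rise or fall in cell number versus DMSO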); details: primary human endothelial cells (HUVEC)
Summary of the method: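 Proliferation as total protein: sulforhodamine B (0.1%) stain of TCA-fixed subconfluent human umbilical vein endothelial cells, absorbance 560 nm, 48 h after dosing. Activity fitted in both directions against DMSO baseline.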

[5] = target: Peroxisome proliferator-activated receptor gamma (Homo sapiens) (UniProt P37231); test: ATG_PPARg_TRANS: Attagene TRANS-FACTORIAL HepG2 Assay for human Peroxisome Proliferator-activated Receptor-gamma (PPARg) (AID 2283007)
Summary of the method: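 Transient transfection of HepG2 with GAL4-UAS-driven reporter units; chemical dosing 24 h; total RNA → oligo(dT) RT → PCR with reporter primers → 6-FAM primer extension → HpaI digest 2 h 37 C → capillary electrophoresis. Positive direction vs DMSO.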

[6] = target: human Retinoic Acid Receptor beta (RARb), RARB (gene 5915) (UniProt P10826); test: ATG_RARb_TRANS: Attagene TRANS-FACTORIAL HepG2 Assay for human Retinoic Acid Receptor beta (AID 2283004)
Summary of the method: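 HepG2, transient MRTU transfection, NR–Gal4 chimera, 24 h treatment; RT-PCR plus CE fluorescence detection of reporter mRNA; gain of signal vs DMSO.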

[7] = target: Retinoic acid receptor alpha (Homo sapiens) (UniProt P10276); test: ATG_RARa_TRANS: Attagene TRANS-FACTORIAL HepG2 Assay for human Retinoic Acid Receptor alpha (RARa) (AID 2283005)
Summary of the method: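 HepG2 cells transiently transfected with multiple reporter units expressing chimeric RARα-GAL4 fusion, with GAL4-UAS-driven reporters. After 24 h compound exposure, reporter mRNA induction quantified by RT-PCR and capillary electrophoresis with fluorescent labeling; gain-of-signal fitted relative to DMSO control.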

[8] = target: human Retinoic Acid Receptor gamma (RARg), RARG (gene 5916) (UniProt P13631); test: ATG_RARg_TRANS: Attagene TRANS-FACTORIAL HepG2 Assay for human Retinoic Acid Receptor gamma (RARg) (AID 2283009);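 on AC50: AC50 is for reporter induction above DMSO meaning RARg activation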
Summary of the method: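 Transactivation of exogenous RARg-Gal4 fusion measured as reporter transcript induction after 24 h in transfected HepG2 cells. RNA reverse-transcribed, amplified, fluorescently labeled and resolved by capillary electrophoresis; increase relative to DMSO.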

[9] = target: human RAR-related Orphan Receptor beta (RORb), RORB (gene 6096) (UniProt Q92753); test: ATG_RORb_TRANS: Attagene TRANS-FACTORIAL HepG2 Assay for human RAR-related Orphan Receptor beta (RORb) (AID 2283010)
Summary of the method: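 Read-out is reporter mRNA induction, quantified by RT-PCR with fluorescent capillary electrophoresis, 24 h post-dose in transiently transfected HepG2 expressing exogenous NR-Gal4 chimera. Activity fitted upward versus DMSO.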

[10] = target: Nuclear receptor subfamily 1 group I member 2 (Homo sapiens) (UniProt O75469); test: ATG_PXR_TRANS: Attagene TRANS-FACTORIAL HepG2 Assay for human Pregnane X Receptor (PXR) (AID 2283008)
Summary of the method: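 Transactivation by exogenous PXR–GAL4 fusion measured as reporter transcript induction after 24 h compound treatment of transfected human HepG2 cells. Read-out via RT-PCR and capillary electrophoresis of labelled fragments, fitted upward relative to DMSO.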

Measured: AC50

human Retinoic Acid Receptor gamma (RARg), RARG (gene 5916), sequence (P13631 whole entry, looked up, the tested form may be a part): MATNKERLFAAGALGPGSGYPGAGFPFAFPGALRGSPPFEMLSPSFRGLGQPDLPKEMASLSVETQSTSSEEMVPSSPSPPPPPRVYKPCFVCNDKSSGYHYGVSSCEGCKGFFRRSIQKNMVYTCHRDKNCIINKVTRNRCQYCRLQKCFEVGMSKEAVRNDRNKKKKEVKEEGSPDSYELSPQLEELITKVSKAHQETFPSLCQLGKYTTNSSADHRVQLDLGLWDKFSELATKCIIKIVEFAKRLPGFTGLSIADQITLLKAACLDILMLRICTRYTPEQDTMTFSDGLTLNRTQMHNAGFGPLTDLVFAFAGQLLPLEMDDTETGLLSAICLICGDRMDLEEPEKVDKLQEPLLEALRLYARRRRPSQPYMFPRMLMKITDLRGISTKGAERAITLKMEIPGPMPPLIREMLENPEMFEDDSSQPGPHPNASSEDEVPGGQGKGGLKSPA
human RAR-related Orphan Receptor beta (RORb), RORB (gene 6096), sequence (Q92753 whole entry, looked up, the tested form may be a part): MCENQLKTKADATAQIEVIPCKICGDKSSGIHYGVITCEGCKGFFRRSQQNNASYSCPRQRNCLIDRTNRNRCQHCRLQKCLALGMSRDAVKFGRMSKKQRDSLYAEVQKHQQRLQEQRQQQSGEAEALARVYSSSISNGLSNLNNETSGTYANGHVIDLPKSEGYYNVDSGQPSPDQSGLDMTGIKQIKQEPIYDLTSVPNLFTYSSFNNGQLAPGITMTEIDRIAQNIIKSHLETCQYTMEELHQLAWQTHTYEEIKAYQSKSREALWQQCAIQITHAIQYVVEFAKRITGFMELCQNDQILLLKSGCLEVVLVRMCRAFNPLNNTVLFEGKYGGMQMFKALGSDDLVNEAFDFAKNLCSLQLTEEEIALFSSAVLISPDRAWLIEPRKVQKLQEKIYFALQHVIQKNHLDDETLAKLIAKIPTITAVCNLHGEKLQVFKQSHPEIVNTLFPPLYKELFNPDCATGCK
human Peroxisome Proliferator-activated Receptor alpha (PPARa), PPARA (gene 5465), sequence (Q07869 whole entry, looked up): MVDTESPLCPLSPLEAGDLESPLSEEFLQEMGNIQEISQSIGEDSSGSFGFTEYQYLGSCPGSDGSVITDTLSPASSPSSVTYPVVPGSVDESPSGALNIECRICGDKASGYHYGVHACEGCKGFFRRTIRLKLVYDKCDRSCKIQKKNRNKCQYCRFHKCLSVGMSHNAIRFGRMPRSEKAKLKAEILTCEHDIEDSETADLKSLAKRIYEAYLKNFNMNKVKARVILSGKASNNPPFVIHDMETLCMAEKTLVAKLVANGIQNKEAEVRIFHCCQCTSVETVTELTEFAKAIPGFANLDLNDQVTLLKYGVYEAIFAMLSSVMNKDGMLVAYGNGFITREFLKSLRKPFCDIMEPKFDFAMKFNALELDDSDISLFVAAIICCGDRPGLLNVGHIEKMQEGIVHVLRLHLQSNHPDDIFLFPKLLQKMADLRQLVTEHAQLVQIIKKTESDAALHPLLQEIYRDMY
Nuclear receptor subfamily 1 group I member 2 (Homo sapiens), sequence (O75469 whole entry, looked up, the tested form may be a part): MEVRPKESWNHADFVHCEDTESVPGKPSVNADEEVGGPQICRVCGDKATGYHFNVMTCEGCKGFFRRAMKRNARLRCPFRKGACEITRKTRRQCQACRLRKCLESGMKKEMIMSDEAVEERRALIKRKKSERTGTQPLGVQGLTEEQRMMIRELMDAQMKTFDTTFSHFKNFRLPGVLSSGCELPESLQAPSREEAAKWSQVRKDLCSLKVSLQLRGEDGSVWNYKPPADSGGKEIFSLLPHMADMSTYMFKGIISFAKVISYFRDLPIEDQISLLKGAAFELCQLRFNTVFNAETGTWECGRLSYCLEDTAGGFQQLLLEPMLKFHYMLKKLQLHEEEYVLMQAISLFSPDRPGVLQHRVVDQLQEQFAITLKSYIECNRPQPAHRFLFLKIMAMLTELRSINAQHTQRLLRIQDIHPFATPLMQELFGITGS
Peroxisome proliferator-activated receptor gamma (Homo sapiens), sequence (P37231 whole entry, looked up, the tested form may be a part): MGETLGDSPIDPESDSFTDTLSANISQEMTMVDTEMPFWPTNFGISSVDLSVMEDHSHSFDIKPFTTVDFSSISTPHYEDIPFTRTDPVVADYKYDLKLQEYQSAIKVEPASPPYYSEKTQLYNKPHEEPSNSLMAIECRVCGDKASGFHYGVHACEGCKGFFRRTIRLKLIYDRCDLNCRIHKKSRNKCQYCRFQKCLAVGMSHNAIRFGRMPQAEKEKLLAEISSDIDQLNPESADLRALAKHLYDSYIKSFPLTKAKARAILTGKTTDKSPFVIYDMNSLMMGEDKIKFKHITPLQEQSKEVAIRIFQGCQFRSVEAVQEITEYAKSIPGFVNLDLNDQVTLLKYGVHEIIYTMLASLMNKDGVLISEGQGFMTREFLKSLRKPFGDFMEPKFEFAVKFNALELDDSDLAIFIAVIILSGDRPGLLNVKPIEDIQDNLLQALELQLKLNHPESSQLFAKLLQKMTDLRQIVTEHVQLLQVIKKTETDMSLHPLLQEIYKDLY
human Retinoic Acid Receptor beta (RARb), RARB (gene 5915), sequence (P10826 whole entry, looked up, the tested form may be a part): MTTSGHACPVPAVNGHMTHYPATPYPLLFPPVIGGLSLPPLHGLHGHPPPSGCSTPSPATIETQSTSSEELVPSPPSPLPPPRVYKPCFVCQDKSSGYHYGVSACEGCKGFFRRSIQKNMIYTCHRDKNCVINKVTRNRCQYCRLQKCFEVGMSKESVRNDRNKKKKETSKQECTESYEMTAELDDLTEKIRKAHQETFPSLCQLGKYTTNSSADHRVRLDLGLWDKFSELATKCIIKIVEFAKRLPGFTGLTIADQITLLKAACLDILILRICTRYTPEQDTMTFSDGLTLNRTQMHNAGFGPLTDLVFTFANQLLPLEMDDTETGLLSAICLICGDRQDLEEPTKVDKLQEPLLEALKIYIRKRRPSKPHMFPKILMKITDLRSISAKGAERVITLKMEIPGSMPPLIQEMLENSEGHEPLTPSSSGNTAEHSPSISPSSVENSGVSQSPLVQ
human Peroxisome Proliferator-activated Receptor delta (PPARd), PPARD (gene 5467), sequence (Q03181 whole entry, looked up, the tested form may be a part): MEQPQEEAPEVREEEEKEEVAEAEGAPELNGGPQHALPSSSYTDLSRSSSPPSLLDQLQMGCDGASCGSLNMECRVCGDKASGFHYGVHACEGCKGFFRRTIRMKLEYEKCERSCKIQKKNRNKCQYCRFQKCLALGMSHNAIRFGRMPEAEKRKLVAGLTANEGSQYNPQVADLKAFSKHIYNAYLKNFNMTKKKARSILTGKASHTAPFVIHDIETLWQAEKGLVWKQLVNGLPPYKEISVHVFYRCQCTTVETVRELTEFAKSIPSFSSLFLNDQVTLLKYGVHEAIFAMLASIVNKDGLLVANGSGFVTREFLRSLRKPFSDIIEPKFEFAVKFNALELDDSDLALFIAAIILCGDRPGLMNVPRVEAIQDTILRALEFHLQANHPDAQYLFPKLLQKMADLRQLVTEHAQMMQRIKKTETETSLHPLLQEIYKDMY
Retinoic acid receptor alpha (Homo sapiens), sequence (P10276 whole entry, looked up, the tested form may be a part): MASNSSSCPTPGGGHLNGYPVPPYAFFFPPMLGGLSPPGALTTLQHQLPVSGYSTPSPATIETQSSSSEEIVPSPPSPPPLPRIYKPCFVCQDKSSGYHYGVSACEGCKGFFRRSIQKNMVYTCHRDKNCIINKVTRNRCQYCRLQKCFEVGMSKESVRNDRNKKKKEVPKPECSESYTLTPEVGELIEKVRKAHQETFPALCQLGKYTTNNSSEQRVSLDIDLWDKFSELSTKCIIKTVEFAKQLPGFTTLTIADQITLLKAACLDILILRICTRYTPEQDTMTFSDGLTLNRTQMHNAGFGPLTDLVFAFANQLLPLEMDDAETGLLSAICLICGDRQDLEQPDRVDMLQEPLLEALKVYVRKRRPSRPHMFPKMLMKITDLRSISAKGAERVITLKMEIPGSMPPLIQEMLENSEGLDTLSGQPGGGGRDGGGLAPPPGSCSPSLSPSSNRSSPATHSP

C#C[C@]1(O)CC[C@H]2[C@@H]3CCC4=CC(=O)CC[C@@H]4[C@H]3CC[C@@]21CC
active: [4] 16 µM
inactive: [1] | [2] | [3] | [5]

CCCOC(=O)c1ccc(C(=O)OCCC)nc1
inactive: [1] | [2] | [6] | [7] | [4] | [5] | [8] | [9]

CCCCC(CC)COC(=O)c1ccccc1C(=O)O (stereo not given)
inactive: [1] | [2] | [3] | [4]

CC(=O)[C@H]1CC[C@H]2[C@@H]3CCC4=CC(=O)CC[C@]4(C)[C@H]3CC[C@]12C
inactive: [1] | [2] | [5]
active: [2] 136 µM | [4] 3.36 µM

Cc1nn(C)c(Oc2ccccc2)c1C=NOCc1ccc(C(=O)OC(C)(C)C)cc1
active: [4] 7.65 µM | [5] 1.88 µM
inactive: [1] | [2] | [6] | [7] | [10] | [8] | [9]

COc1c(Cl)ccc(Cl)c1C(=O)O
inactive: [1] | [2] | [3] | [6] | [7] | [4] | [5] | [8]

CC(C)CCCCCCc1ccc(O)cc1
active: [4] 4.54 µM | [5] 11.1 µM | [8] 14.2 µM
inactive: [1] | [2] | [6] | [7] | [5] | [8] | [9]

c1ccc2[nH]c(-c3cscn3)nc2c1
inactive: [1] | [2] | [6] | [7] | [4] | [5] | [10]

CCOC(=O)NCCOc1ccc(Oc2ccccc2)cc1
active: [4] 20 µM | [5] 19.3 µM
inactive: [1] | [2] | [3] | [6] | [7] | [8]

O=C(O)C1(C(=O)Nc2ccc(Cl)cc2Cl)CC1
inactive: [1] | [2] | [8]
active: [4] 32 µM | [5] 35.1 µM

CC(=O)S[C@@H]1CC2=CC(=O)CC[C@]2(C)[C@H]2CC[C@@]3(C)[C@@H](CC[C@@]34CCC(=O)O4)[C@H]12
active: [4] 28 µM
inactive: [1] | [2] | [3] | [5]

CC(C)(C)[C@@H](O)[C@@H](Cc1ccc(Cl)cc1)n1cncn1
inactive: [1] | [2] | [6] | [7] | [4] | [5] | [8]

C[C@]12C[C@H](O)[C@H]3[C@@H](CCC4=CC(=O)CC[C@@]43C)[C@@H]1CC[C@@H]2C(=O)CO
inactive: [1] | [2] | [3] | [6] | [5]
active: [4] 29 µM

CCCCOCCOCCOCc1cc2c(cc1CCC)OCO2
active: [4] 24 µM | [5] 16.9 µM | [10] 13.3 µM
inactive: [1] | [2] | [3] | [6] | [7] | [8]

CN(C)C(=O)Nc1ccc(Cl)c(Cl)c1
active: [1] 15 µM
inactive: [1] | [2] | [3] | [6] | [7] | [4] | [5] | [8] | [9]

CCN(CC)C(=O)c1cccc(C)c1
inactive: [1] | [2] | [6] | [7] | [4] | [5] | [8]

CC(C)(c1ccc(O)cc1)c1ccc(O)cc1
inactive: [1] | [2] | [6] | [7] | [4] | [5] | [8] | [9]
active: [4] 27.4 µM | [5] 14.2 µM and 18.3 µM and 25.8 µM

COC(=O)c1c(Cl)nn(C)c1S(=O)(=O)NC(=O)Nc1nc(OC)cc(OC)n1
inactive: [1] | [2] | [4] | [5] | [8] | [9]

CCCCOC(=O)C(C)Oc1ccc(Oc2ccc(C(F)(F)F)cn2)cc1 (stereo not given)
inactive: [1] | [2] | [6] | [4] | [5] | [10] | [9]

OB(O)O
inactive: [1] | [2] | [3] | [6] | [7] | [4] | [5] | [10] | [8] | [9]

CCC(C)OC(=O)N1CCCCC1CCO (stereo not given)
inactive: [1] | [2] | [6] | [4] | [5]

CCOC(=O)c1ccc(O)cc1
inactive: [1] | [2] | [3] | [6] | [7] | [4] | [8]
active: [1] 20.5 µM
